Hits are enriched below; roughly 6% of the tested compounds scored in any of these assays.
D1 PAM – enhances dopamine response at the human D1 receptor; P21728; HEK293 TREx D1 cells, calcium flux, dopamine EC20 potentiation; potentiation, % at 10 µM; 360,000 tested, 0.036% active; AID 504651; in the data active = potentiation above about 30%; also: 0% is about no effect
D1 antagonist – human D1 dopamine receptor antagonism; P21728; HEK293 TREx D1 cells, calcium flux, dopamine EC80; hits give low values; activity change, negative = inhibition, % at 10 µM; 360,000 tested, 3.2% active; AID 504652; in the data active = activity change below about -30%; also: % is scaled to controls: 0 for no effect and ±100 for the full control effect
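HEK293 T-REx cells expressing inducible, force-coupled D1 receptor; no-wash Ca dye, 30–90 min RT. Cmpd → 180 s read at 1 Hz → EC80 DA → 180 s read.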
D3 ag – D3 dopamine receptor (human) agonism; P35462; D3R DiscoveRx beta-arrestin cells, luminescence, 90 min; max activation, %; 410,000 tested, 0.58% active; AID 652048; in the data active = max activation above about 30%; also: 0% is about no effect
Target sequence (P35462 whole entry, looked up): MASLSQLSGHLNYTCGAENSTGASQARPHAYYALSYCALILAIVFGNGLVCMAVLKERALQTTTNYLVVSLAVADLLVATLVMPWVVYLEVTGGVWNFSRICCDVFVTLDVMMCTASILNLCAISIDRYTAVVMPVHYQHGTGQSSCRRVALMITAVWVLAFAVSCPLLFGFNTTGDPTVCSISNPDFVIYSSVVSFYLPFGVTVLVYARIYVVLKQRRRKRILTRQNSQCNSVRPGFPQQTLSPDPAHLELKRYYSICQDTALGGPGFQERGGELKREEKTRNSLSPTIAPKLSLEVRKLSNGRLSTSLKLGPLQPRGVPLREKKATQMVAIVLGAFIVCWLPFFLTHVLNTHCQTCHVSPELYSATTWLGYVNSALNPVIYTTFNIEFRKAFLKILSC
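Cells at 1500/well, incubated overnight, then treated with pinned compounds (dopamine as control) for 90 min at 37 degrees C. DiscoveRx reagent added for 30 - 60 minutes at room temperature; luminescence read.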
D1 agonist – human D1 receptor agonism; P21728; HEK293 T-REx D1 cells, calcium flux, agonist mode; activation, % at 2 µM; 360,000 tested, 1% active; AID 504660; in the data active = activation above about 30%; also: 0% is about no effect
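Agonism was scored from calcium flux recorded over 180 s (1 read/s) after pintool compound addition, following a 10-cycle baseline. Cells were inducible force-coupled HEK293 TREx D1, plated overnight at 30 C and loaded with no-wash calcium dye.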
D3 antag – antagonists of human D3 dopamine receptor; P35462; D3R cells, DiscoveRx beta-arrestin luminescence, antagonist mode; hits give low values; max response, negative = inhibition, %; 360,000 tested, 2.5% active; AID 652054; in the data active = max response below about -50%; inconclusive = no clear call, values can overlap the other calls; also: % is scaled to controls: 0 for no effect and ±100 for the full control effect
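Cells expressing the human receptor were seeded at 1500 cells/well, incubated overnight at 37 degrees C in 5% CO2, then exposed to library compounds with dopamine controls for 90 minutes at 37 degrees C before luminescent detection.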
Numbers without * were called inactive; ? = inconclusive; / = no result given.

SMILES | D1 PAM | D1 antagonist | D3 ag | D1 agonist | D3 antag
O=C(Nc1cccc(C(=O)OCc2cc(=O)n3c4c(sc3n2)CCCC4)c1)c1cccc(F)c1 | 0 | 7 | 0 | 1 | /
Cn1c(SCc2ccc(Br)cc2)nc2ccccc2c1=O | 2 | 18 | 15 | 14 | 17
N#Cc1c(SCc2ccc(Cl)cc2)sc(C(=O)c2ccccc2)c1N | -8 | -1 | -5 | 4 | -23
O=C(CN1CCN(c2ccccc2O)CC1)NC(c1ccccc1)c1ccccc1 | 0 | -6 | -19 | 1 | -56*
CCCCN(CC)CCCNC(=O)CC1Oc2ccccc2NC1=O (centres undefined) | -9 | -10 | 1 | 1 | -21
O=C(Nc1ccccc1NC(=O)c1ccc(F)cc1)c1ccc(F)cc1 | -2 | -36* | 4 | 3 | 25
CNC(=S)N/N=C1\C(=O)c2cccc3cccc1c23 | 0 | -46* | -7 | 0 | -55*
CCOc1ccccc1NC(=O)N1CCc2c(sc(C)c2CC)C1c1ccccc1 (centres undefined) | 1 | -1 | -5 | 1 | /
CC(C)(C)OC(=O)N1CCC(c2c(C(=O)N3CCN(c4ccc(Cl)cc4)CC3)cnn2-c2ccc(F)cc2F)CC1 | -3 | 9 | 1 | 1 | /
CCOc1ccc(-c2c(C(=O)N/N=C/c3ccc(C)cc3)nnn2-c2nonc2N)cc1 | 27 | 44 | 2 | 44* | 1
Cc1oc(-c2ccc(C(=O)NCc3ccccc3F)cc2)nc1COc1ccccc1 | -4 | -54* | 34* | 11 | /
CCc1ccc(-n2c(C)nnc2SCc2nc(-c3ccc(OC)cc3)no2)cc1 | 0 | -13 | 6 | 4 | /
c1nc(N2CCN(Cc3ccc4c(c3)OCO4)CC2)c2[nH]cnc2n1 | -1 | 2 | -9 | 5 | -62*
COc1cc(C2Nc3cc(C)c(C)cc3NC3=C2C(=O)CC(C)(C)C3)ccc1OC(C)=O (centres undefined) | -1 | 4 | -9 | 3 | 9
Cc1cccc(Cn2cc(C(=O)c3ccccc3)c(=O)c3cc4c(cc32)OCO4)c1 | 3 | 4 | 6 | -1 | /
Cc1cc(F)ccc1NC(=O)CCS(=O)(=O)c1cc2c(cc1C)NC(=O)CO2 | -2 | -15 | 8 | 8 | /
Cc1cc(C)c2c(n1)sc1c(=O)n(Cc3ccccc3Cl)nnc12 | -4 | -8 | 3 | 0 | -51*
Cc1ccc(S(=O)(=O)Nc2nncs2)cc1 | -3 | -17 | -1 | 4 | -60*
Nc1c(C(=O)c2ccccc2)sc2snc(SCC(=O)c3ccccc3)c12 | 4 | 7 | -1 | 108* | -26
NS(=O)(=O)c1ccc(CCNc2ncnc3c2cnn3-c2cccc(Cl)c2)cc1 | -4 | -64* | -9 | 0 | /
Cc1ccc2c(c1)-c1c(cnn1CC(=O)O)CO2 | 0 | -12 | -4 | 3 | 27
COc1cccc(NC(=O)CN(Cc2ccccc2)S(=O)(=O)c2ccc3nc(C)sc3c2)c1 | -7 | -45* | -8 | 21 | /
CC(C)N=C(NC#N)SCc1ccccc1F | -3 | -49* | -1 | 2 | 27
COc1ccc(CNCCNC(=O)c2nonc2N)cc1OC | -7 | 8 | -24 | -1 | -9
Cc1cccc(NS(=O)(=O)c2ccc3c(c2)OCC(C(=O)N2CCCC2)O3)c1C (centres undefined) | -5 | -11 | 9 | 4 | /
SMILES | D1 PAM | D1 antagonist | D3 ag | D1 agonist | D3 antag
Cc1cccc(NC(=O)c2c(C)cc(C)nc2SCC(=O)Nc2c(C)cc(C)cc2C)c1 | 4 | 5 | 3 | 2 | /
COc1ccc(Cl)c(-c2cc(C(=O)Nc3ccc(F)cc3)[nH]n2)c1 | / | / | -20 | / | -52*
O=C(Cn1cc(COc2cc(F)cc(F)c2)nn1)c1ccc(O)cc1 | / | / | 4 | / | -24
COc1ccc2nc(N3C(=O)C(O)=C(C(=O)c4ccco4)C3c3ccc(OC)c(OC)c3)sc2c1 (centres undefined) | / | / | 4 | / | -19
Cc1ccc(NC(=O)/C=C/c2ccc(S(=O)(=O)N3CCOCC3)cc2)cc1S(=O)(=O)N(C)C | / | / | 29 | / | -111*
C=CCn1c(SCc2c(C)noc2C)nc2cc(C(=O)O)ccc2c1=O | -2 | -28 | 36* | 0 | 8
O=C(OC1CC2CC1[C@H]1CCCCN1C2=O)N1CCN(S(=O)(=O)c2ccccc2)CC1 (some centres undefined) | / | / | 2 | / | -53*
